# Assay results from the supplement of paper PMC8728848.
# This is one part of a sample in which the strongest signals are shown more often than they occur.
# B1: Protein L(B1-B4) (Finegoldia magna), Q51912 (protein)
# chain: KEETPETPETDSEEEVTIKANLIFANGSTQTAEFKGTFEKATSEAYAYADTLKKDNGEYTVDVADKGYTLNIKFAGKEKTPEEPKEEVTIKANLIYADGKTQTAEFKGTFEEATAEAYRYADALKKDNGEYTVDVADKGYTLNIKFAGKEKTPEEPKEEVTIKANLIYADGKTQTAEFKGTFEEATAEAYRYADLLAKENGKYTVDVADKGYTLNIKFAGKEKTPEEPKEEVTIKANLIYADGKTQTAEFKGTFAEATAEAYRYADLLAKENGKYTADLEDGGYTINIRFAG
# Assays:
# Test in all cases: glycan array binding signal (z-score within array); higher = stronger binding
# Conditions in all cases: glycan notation: IUPAC condensed, linker removed
# [1] = target: Fuc(a1-2)Gal(b1-3)GlcNAc(b1-3)[Fuc(a1-2)Gal(b1-3)GlcNAc(b1-6)]GalNAc
# Outline: (§1)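 Arrays were curated from the Consortium for Functional Glycomics database, 3228 in total, and kept only where the protein sequence was available. Binding is expressed as a within-array Z-score. This score was averaged across arrays of the same protein sequence at different concentrations or buffers and across linkers, and negative values can be read as non-binding.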
# [2] = target: Fuc(a1-2)Gal(b1-3)[Fuc(a1-4)]GlcNAc(b1-3)[Gal(b1-4)GlcNAc(b1-6)]Gal(b1-4)Glc
# Outline: as §1
# [3] = target: Fuc(a1-2)Gal(b1-4)Fuc(a1-3)]GlcNAc(b1-2)Man(a1-3)[Fuc(a1-2)Gal(b1-4)[Fuc(a1-3)]GlcNAc(b1-2)Man(a1-6)]Man(b1-4)GlcNAc(b1-4)GlcNAc
# Outline: as §1
# [4] = target: Fuc(a1-2)Gal(b1-4)[Fuc(a1-3)]GlcNAc
# Outline: as §1
# [5] = target: Fuc(a1-2)Gal(b1-4)[Fuc(a1-3)]GlcNAc(b1-3)Gal(b1-4)[Fuc(a1-3)]GlcNAc(b1-3)Gal(b1-4)[Fuc(a1-3)]GlcNAc
# Outline: as §1
# [6] = target: Fuc(a1-2)[Gal(a1-3)]Gal(b1-3)GlcNAc(b1-2)Man(a1-3)[Fuc(a1-2)[Gal(a1-3)]Gal(b1-3)GlcNAc(b1-2)Man(a1-6)]Man(b1-4)GlcNAc(b1-4)[Fuc(a1-6)]GlcNAc
# Outline: as §1
# [7] = target: Fuc(a1-2)[Gal(a1-3)]Gal(b1-4)Glc
# Outline: as §1
# [8] = target: Fuc(a1-2)[Gal(a1-3)]Gal(b1-4)GlcNAc(b1-3)GalNAc
# Outline: as §1
# [9] = target: Fuc(a1-2)[Gal(a1-3)]Gal(b1-4)GlcNAc(b1-6)GalNAc
# Outline: as §1
# [10] = target: Fuc(a1-2)[GalNAc(a1-3)]Gal(b1-4)GlcNAc(b1-2)Man(a1-3)[Fuc(a1-2)[GalNAc(a1-3)]Gal(b1-4)GlcNAc(b1-2)Man(a1-6)]Man(b1-4)GlcNAc(b1-4)[Fuc(a1-6)]GlcNAc
# Outline: as §1
# [11] = target: Gal(b1-3)GlcNAc(b1-2)[Gal(b1-3)GlcNAc(b1-6)]Man(a1-6)[Gal(b1-3)GlcNAc(b1-2)Man(a1-3)]Man(b1-4)GlcNAc(b1-4)GlcNAc
# Outline: as §1
# [12] = target: Gal(b1-3)GlcNAc(b1-3)Gal(b1-4)GlcNAc(b1-6)[Gal(b1-3)GlcNAc(b1-3)]Gal(b1-4)Glc
# Outline: as §1
# [13] = target: Gal(b1-3)[Fuc(a1-4)]GlcNAc(b1-2)Man
# Outline: as §1
# [14] = target: Gal(b1-4)GlcNAc(b1-2)[Gal(b1-4)GlcNAc(b1-6)]Man(a1-6)[Gal(b1-4)GlcNAc(b1-2)Man(a1-3)]Man(b1-4)GlcNAc(b1-4)[Fuc(a1-6)]GlcNAc
# Outline: as §1
# [15] = target: Gal(b1-4)GlcNAc(b1-3)Gal(b1-4)GlcNAc(b1-2)Man(a1-3)[Gal(b1-4)GlcNAc(b1-3)Gal(b1-4)GlcNAc(b1-2)Man(a1-6)]Man(b1-4)GlcNAc(b1-4)[Fuc(a1-6)]GlcNAc
# Outline: as §1
# [16] = target: Gal(b1-4)GlcNAc(b1-3)Gal(b1-4)GlcNAc(b1-3)Gal(b1-4)GlcNAc(b1-3)Gal(b1-4)GlcNAc(b1-2)Man(a1-3)[Gal(b1-4)GlcNAc(b1-3)Gal(b1-4)GlcNAc(b1-3)Gal(b1-4)GlcNAc(b1-3)Gal(b1-4)GlcNAc(b1-2)Man(a1-6)]Man(b1-4)GlcNAc(b1-4)GlcNAc
# Outline: as §1
# [17] = target: Gal(b1-4)GlcNAc(b1-3)Gal(b1-4)GlcNAc(b1-3)Gal(b1-4)GlcNAc(b1-3)Gal(b1-4)GlcNAc(b1-3)Gal(b1-4)GlcNAc(b1-2)Man(a1-3)[Gal(b1-4)GlcNAc(b1-3)Gal(b1-4)GlcNAc(b1-3)Gal(b1-4)GlcNAc(b1-3)Gal(b1-4)GlcNAc(b1-3)Gal(b1-4)GlcNAc(b1-2)Man(a1-6)]Man(b1-4)GlcNAc(b1-4)GlcNAc
# Outline: as §1
# [18] = target: Gal(b1-4)GlcNAc(b1-3)Gal(b1-4)GlcNAc(b1-3)[Gal(b1-4)GlcNAc(b1-3)Gal(b1-4)GlcNAc(b1-6)]GalNAc
# Outline: as §1
# Gal3S(b1-3)GlcNAc = target: Gal3S(b1-3)GlcNAc
# Outline: as §1
# [19] = target: Gal3S(b1-4)[Fuc(a1-3)]Glc6S
# Outline: as §1
# [20] = target: GalNAc(b1-4)GlcNAc(b1-2)Man(a1-3)[GalNAc(b1-4)GlcNAc(b1-2)Man(a1-6)]Man(b1-4)GlcNAc(b1-4)GlcNAc
# Outline: as §1
# GlcA(b1-3)GlcNAc = target: GlcA(b1-3)GlcNAc
# Outline: as §1
# [21] = target: GlcNAc(b1-3)Gal(b1-4)GlcNAc(b1-3)Gal(b1-4)GlcNAc(b1-2)Man(a1-3)[GlcNAc(b1-3)Gal(b1-4)GlcNAc(b1-3)Gal(b1-4)GlcNAc(b1-2)Man(a1-6)]Man(b1-4)GlcNAc(b1-4)[Fuc(a1-6)]GlcNAc
# Outline: as §1
# [22] = target: GlcNAc(b1-3)Gal(b1-4)GlcNAc(b1-3)Gal(b1-4)GlcNAc(b1-3)Gal(b1-4)GlcNAc(b1-2)Man(a1-3)[GlcNAc(b1-3)Gal(b1-4)GlcNAc(b1-3)Gal(b1-4)GlcNAc(b1-3)Gal(b1-4)GlcNAc(b1-2)Man(a1-6)]Man(b1-4)GlcNAc(b1-4)GlcNAc
# Outline: as §1
# [23] = target: GlcNAc6S(b1-3)Gal(b1-4)GlcNAc
# Outline: as §1
# [24] = target: Man(a1-3)[Man(a1-6)]Man(a1-6)[Man(a1-2)Man(a1-3)]Man(b1-4)GlcNAc(b1-4)GlcNAc
# Outline: as §1
# Man(a1-6)Man = target: Man(a1-6)Man
# Outline: as §1
# [25] = target: Neu5Ac(a2-3)Gal(b1-4)GlcNAc(b1-2)Man(a1-3)[Neu5Ac(a2-6)Gal(b1-4)GlcNAc(b1-2)Man(a1-6)]Man(b1-4)GlcNAc(b1-4)GlcNAc
# Outline: as §1
# [26] = target: Neu5Ac(a2-3)Gal(b1-4)GlcNAc(b1-2)[Neu5Ac(a2-3)Gal(b1-4)GlcNAc(b1-4)]Man(a1-3)[GlcNAc(b1-4)][Neu5Ac(a2-3)Gal(b1-4)GlcNAc(b1-2)[Neu5Ac(a2-3)Gal(b1-4)GlcNAc(b1-6)]Man(a1-6)]Man(b1-4)GlcNAc(b1-4)GlcNAc
# Outline: as §1
# [27] = target: Neu5Ac(a2-3)Gal(b1-4)GlcNAc(b1-3)Gal(b1-4)GlcNAc(b1-3)Gal(b1-4)GlcNAc
# Outline: as §1
# [28] = target: Neu5Ac(a2-3)Gal(b1-4)GlcNAc(b1-3)Gal(b1-4)[Fuc(a1-3)]GlcNAc
# Outline: as §1
# [29] = target: Neu5Ac(a2-3)Gal(b1-4)GlcNAc6S
# Outline: as §1
# [30] = target: Neu5Ac(a2-3)[GalNAc(b1-4)]Gal(b1-4)GlcNAc(b1-3)GalNAc
# Outline: as §1
# [31] = target: Neu5Ac(a2-6)Gal(b1-4)GlcNAc(b1-3)Gal(b1-4)GlcNAc(b1-3)Gal(b1-4)GlcNAc(b1-2)Man(a1-3)[Neu5Ac(a2-6)Gal(b1-4)GlcNAc(b1-3)Gal(b1-4)GlcNAc(b1-3)Gal(b1-4)GlcNAc(b1-2)Man(a1-6)]GalNAc
# Outline: as §1
# [32] = target: Neu5Ac(a2-6)Gal(b1-4)GlcNAc(b1-3)Gal(b1-4)GlcNAc(b1-3)[Neu5Ac(a2-6)Gal(b1-4)GlcNAc(b1-3)Gal(b1-4)GlcNAc(b1-6)]GalNAc
# Outline: as §1
# [33] = target: Neu5Ac(a2-6)Gal(b1-4)GlcNAc(b1-6)GalNAc
# Outline: as §1
# [34] = target: Neu5Ac(a2-6)Gal(b1-4)GlcNAc(b1-6)[Gal(b1-3)GlcNAc(b1-3)]Gal(b1-4)Glc
# Outline: as §1
# [35] = target: Neu5Ac(a2-8)Neu5Ac(a2-3)Gal(b1-4)Glc
# Outline: as §1
# [36] = target: Neu5Ac(a2-8)Neu5Ac(a2-8)Neu5Ac(a2-3)Gal(b1-4)Glc
# Outline: as §1
# [37] = target: Neu5Ac9Ac(a2-3)Gal(b1-4)GlcNAc
# Outline: as §1
# [38] = target: Neu5Gc(a2-8)Neu5Gc(a2-3)Gal(b1-4)GlcNAc
# Outline: as §1
binder,measurement,setting,value
B1,glycan array binding signal (z-score),[1],2.77
same,glycan array binding signal (z-score),[2],-0.528
same,glycan array binding signal (z-score),[3],1.7
same,glycan array binding signal (z-score),[4],-0.142
same,glycan array binding signal (z-score),[5],0.159
same,glycan array binding signal (z-score),[6],3.09
same,glycan array binding signal (z-score),[7],0.047
same,glycan array binding signal (z-score),[8],3.09
same,glycan array binding signal (z-score),[9],-0.474
same,glycan array binding signal (z-score),[10],2.95
same,glycan array binding signal (z-score),[11],0.177
same,glycan array binding signal (z-score),[12],-0.192
same,glycan array binding signal (z-score),[13],1.5
same,glycan array binding signal (z-score),[14],2.92
same,glycan array binding signal (z-score),[15],0.486
same,glycan array binding signal (z-score),[16],2.06
same,glycan array binding signal (z-score),[17],0.528
same,glycan array binding signal (z-score),[18],4.22
same,glycan array binding signal (z-score),Gal3S(b1-3)GlcNAc,-0.911
same,glycan array binding signal (z-score),[19],2.28
same,glycan array binding signal (z-score),[20],1.49
same,glycan array binding signal (z-score),GlcA(b1-3)GlcNAc,-0.785
same,glycan array binding signal (z-score),[21],3.07
same,glycan array binding signal (z-score),[22],1.06
same,glycan array binding signal (z-score),[23],-0.336
same,glycan array binding signal (z-score),[24],2.94
same,glycan array binding signal (z-score),Man(a1-6)Man,-0.159
same,glycan array binding signal (z-score),[25],-1.02
same,glycan array binding signal (z-score),[26],-0.913
same,glycan array binding signal (z-score),[27],-1.05
same,glycan array binding signal (z-score),[28],-0.359
same,glycan array binding signal (z-score),[29],-0.92
same,glycan array binding signal (z-score),[30],0.809
same,glycan array binding signal (z-score),[31],3.91
same,glycan array binding signal (z-score),[32],2.86
same,glycan array binding signal (z-score),[33],3.08
same,glycan array binding signal (z-score),[34],-0.606
same,glycan array binding signal (z-score),[35],-1.15
same,glycan array binding signal (z-score),[36],0.487
same,glycan array binding signal (z-score),[37],0.223
same,glycan array binding signal (z-score),[38],-1.03
